Test results as given in paper PMC12136788.
Where a chain is given by its changes, count along the chain named. Whole data set: some 24,000 sequences, median “enrichment r” near 0.99, cut for the highest 2% near 3.7. What follows is part of a selection rich in the highest values, with near analogues and random picks from the rest.

T1: UNK ZnF1-3 (human, UniProt Q9C0B0 31-174)
T1 sequence: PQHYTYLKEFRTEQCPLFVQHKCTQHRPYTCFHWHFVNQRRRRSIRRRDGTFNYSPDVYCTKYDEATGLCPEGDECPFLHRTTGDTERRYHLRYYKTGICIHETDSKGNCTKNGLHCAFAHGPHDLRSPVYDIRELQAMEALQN

B1: chrX:140365796:140365797:-_ENSMUSG00000031285_ENSMUST00000033642|mus_mus|mus_mus_mus_hu_False|8_58 (ssRNA)
RNA: GGGAGUUCUACAGUCCGACGAUCCUUCUCAUUACUCAGUGCCUGCAAGGUUCUGGUUCGGUAGAAGCUACAGUGGGCACUAUGAGUGGGGCUAGGCAACCCAUUCAUCCGGGAGCCUCGCAUGUUCCUAGAUGCUUUAUCUCUCAACAGAGGAUUGAGCAUCA
B2: chr3:10015032:10015033:+_ENSMUSG00000027533_ENSMUST00000029046|mus_mus|mus_mus_mus_hu_True|1_38 (ssRNA)
RNA: GGGAGUUCUACAGUCCGACGAUCGUUUUUACCAUCACAAGUGAUGAUACAAUCUGGCUUGGCCAUUGCGCCCAUUUUUCGCAAAGCUAUUCCCACUCCUAGCUCUUUCAUGUAUUCAUCAAAGCCUUUGCUGUCCAUCAGGCGCAACAGAGGAUUGAGCAUCA
B3: chr4:6320793:6320794:+_ENSMUSG00000028249_ENSMUST00000103008|mus_mus|FALSE|FALSE (ssRNA)
RNA: GGGAGUUCUACAGUCCGACGAUCAGUAGGCAUGAUUGUGAUGGUAACCACAGUCCCAGCUGUUGACAGUAUAUCUGCAAUCUGAGCAUCCUUCAAGCCAAUGACGUUCUGUCCGUUGAUCUCACAGAUGUGGUGAUCAGUGAGCAACAGAGGAUUGAGCAUCA
B4: chr3:142455598:142455599:-_ENSMUSG00000004591_ENSMUST00000043812|mus_mus|FALSE|FALSE (ssRNA)
RNA: GGGAGUUCUACAGUCCGACGAUCGUAGAGCAUUUGAUCAAAUUAUUUGUGAGACUUUUGAGGUACAGCUUUAGUGUUAUAAUAACUUUUUAUAAAAUAUAGACUGUUUUAUCAAAAAUAUUUAUACAUUCUGUUACAAUAUAUCAACAGAGGAUUGAGCAUCA
B5: chr2:202488911:202488912:-_ENSG00000155755_ENST00000286196|hu_hu|FALSE|FALSE (ssRNA)
RNA: GGGAGUUCUACAGUCCGACGAUCUUUUAACAUUUUUCAUAAUAUUGAGAGAUGUUUCAGUAUUAUAUAAUCAAAAAAUCUAUUACAAAUACACAUGUAUACAUCUUAUAAAAAUACAUUUAAAAACAAAAAUGGGACAAAUACCAACAGAGGAUUGAGCAUCA
B6: chr20:57609950:57609951:-_ENSG00000101166_ENST00000355937|hu_hu|FALSE|FALSE (ssRNA)
RNA: GGGAGUUCUACAGUCCGACGAUCUGUUUUGAUCAAGUCACAUAGCCUUACACCAACUUAUCAAAAAAAAAAAAAAAAAAACUACCCAAAAUAUAGUUGUAUUUUUAAAAUAACAAAUAAAUAUAUAGUCAGUUUGGAGAGACCCAACAGAGGAUUGAGCAUCA
B7: chr2:174291214:174291215:-_ENSMUSG00000016257_ENSMUST00000016401|mus_hu|motif|central (ssRNA)
RNA: GGGAGUUCUACAGUCCGACGAUCUUGAUCAAGUCACAUAGCCUUACACCAACUUAUCAAAAAAAAAAAAAAAAAAACGGCCCAAAAUAUAGUUGUAUUUUUAAAAUAACAAAUAAAUAUAUAGUCAGUUUGGAGAGACCUGGACAACAGAGGAUUGAGCAUCA
B8: chr2:174291214:174291215:-_ENSMUSG00000016257_ENSMUST00000016401|mus_hu|FALSE|FALSE (ssRNA)
RNA: B7 RNA with G78U, G79A
B9: chr7:135612270:135612271:-_ENSG00000105887_ENST00000393085|hu_mus|hu_hu_hu_mus_False|8_18 (ssRNA)
RNA: GGGAGUUCUACAGUCCGACGAUCGUUUUUUUCUGAGAUGUUAAAUAGUACUUCAGUGGAAAACAAAACUUAACCUUUUAUUAAUGCGUGUUGUACCAAAAGCAGACAUUUUAGCUUGCUUCCUUUACUCAAAAUAUCAUUAAGCAACAGAGGAUUGAGCAUCA
B10: chr22:42024162:42024163:+_ENSG00000196419_ENST00000405878|hu_hu|FALSE|FALSE (ssRNA)
RNA: GGGAGUUCUACAGUCCGACGAUCCUCAUCUUCACUCUGAGAUUCAAACAUAGCCUUGGAGGCAUCAACCAAAAAAAUCAAACUAUCUCUUCCUGAAUAUUUAUAGUCUCCACUUGCUUCAAGGUUCUCUUCUUGUUCUUCCUCCAACAGAGGAUUGAGCAUCA
B11: 60597838_60597958_3500_3pUTR_ENSMUSG00000049323_ENSMUST00000056907|mouse|control|control (ssRNA)
RNA: GGGAGUUCUACAGUCCGACGAUCUUUUUGGGAGCUACUUCCUUAAUGAACCAGGAGCAGCUGCUACUGUCCUUCUGGAGGGCCAUGUGCCACCUCUGCUCAGCCCACAUCACACACUGCCCAGGGCUAUGUUGCAACUAUAACCAACAGAGGAUUGAGCAUCA
B12: chr17:45757878:45757879:+_ENSG00000108424_ENST00000290158|hu_hu|FALSE|FALSE (ssRNA)
RNA: GGGAGUUCUACAGUCCGACGAUCUGGCCUAGCUUCUACUAAUUUCAGUACAUCCUUCCCAAAUGCUGUACAUAAGUCCCCUAUUAGUCCAGCAGCACAAGCUACUACUCCAUCUGUGUGAUCCUCAUCUCCAGCAAUGUGGUCCAACAGAGGAUUGAGCAUCA
B13: chr19:16452684:16452685:+_ENSMUSG00000024639_ENSMUST00000025541|perfect_dup|FALSE|FALSE (ssRNA)
RNA: GGGAGUUCUACAGUCCGACGAUCGUUUAAGAACAGAAUCACAGAGGAGUUCUGGAACCAGGGGUAGGUGAUAAUUGUUCUAAAGAGUGCUUUGCUCUCCUCCAUGCGGUUCUCAUUGUCUGACUCCACAAGAACUUGAUCAUACAACAGAGGAUUGAGCAUCA
B14: chr5:128448638:128448639:+_ENSG00000066583_ENST00000173527|hu_mus|hu_hu_hu_mus_False|98_98 (ssRNA)
RNA: GGGAGUUCUACAGUCCGACGAUCGGCACUCGCCUUAAUUAGAUUCUGAAUUUCCUUGAACUUCGGGUGGUCUUUGUCAGCCACCAGCUGUAGGAGGACAGCCUCACUAGUGGUCACGAUGAUCCCAGUGCGGGCAAGACGCUCCAACAGAGGAUUGAGCAUCA

The binders below were run against T1, UNK ZnF1-3 (assay: nsRBNS (natural sequence RNA bind-n-seq); RBNS binding buffer (assumed for nsRBNS): 25 mM Tris pH 7.5, 150 mM KCl, 3 mM MgCl2, 0.01% Triton X-100, 500 ug/ml BSA, 20 U/ml SUPERase-In, 4 C; UNK is unkempt and MSI1 is Musashi-1; names of the RNAs are library labels; protein concentration not given here; high values mean tight binding).

Binder	binding signal [enrichment R]
B1	0.475
B2	0.702
B3	0.725
B4	0.537
B5	1.78
B6	5.71
B7	8.06
B8	7.95
B9	0.545
B10	1.1
B11	0.845
B12	1.02
B13	0.726
B14	0.728
